Measured values published in PubChem BioAssay AID1745845 (National Center for Advancing Translational Sciences (NCATS), 2022).
Out of some 360,000 compounds screened, about 2,600 (0.72%) were called active. Another 5% or so got no clear call; they are omitted. The list comes from a sample in which actives are over-represented; it also holds similar structures and randomly drawn compounds. Unmarked numbers belong to inactive results. Calls come from the whole dose curve; as a rule, active = well fitted inhibition curve with a large enough effect; inconclusive = small, poorly fitted or top-dose-only effect; inactive = no such curve, though single readings can be large or run the other way.

Assay: Primary qHTS for Inhibitors of ATXN expression; note: nearly all actives have a fitted effect of over 55% in size
Conditions: HEK-293 ATXN2-luciferase reporter, luminescence, 24 h; series mostly up to 57 µM; activity change, negative = inhibition: at the top concentration
Method in brief: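 ATXN2-luciferase reporter cells (luciferase flanked by upstream and downstream ATXN2 gene portions) were treated 24 h at 37 °C with compounds at up to 57 uM. SteadyGlo luminescence gave expression; GF-AFC fluorescence gave viability.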
% is set by controls: 0 for no effect and ±100 for the full control effect; potency is the fitted concentration of half-maximal effect.

SMILES | activity change, negative = inhibition [%] | Potency
Cc1ccccc1CSc1nc(-c2ccccc2)nc2c1Cc1c(CO)cnc(C)c1O2 | 9.66 | –
CCNC(=O)c1cc2n(n1)CCCN(Cc1ccc(C)cc1)C2=O | -4.43 | –
Cc1cccc(Nc2nc(C)nc(N)c2S(=O)(=O)c2ccccc2)c1 | 0.325 | –
COCOCCn1cc(CN2CCS(=O)(=O)N(Cc3ccc(-c4cccc(N(C)C)c4)cc3)C(CC(C)C)C2=O)nn1 (stereo not drawn) | 1.39 | –
O=c1cc(CSc2ncn[nH]2)[nH]c2ccc(F)cc12 | 16 | –
CC=CCC=CCCC(=O)[C@H]1O[C@@H]1C(N)=O | 6.5 | –
COc1cccc(CNCCSc2nnnn2C)c1OCc1ccccc1Cl | 16.1 | –
O=C(CSc1oc(-c2ccco2)nc1S(=O)(=O)c1ccc(Cl)cc1)c1ccccc1 | -10.6 | –
CN1CCC[C@@H]1CCO[C@](C)(c1ccccc1)c1ccc(Cl)cc1 | – | 25.1 µM (active)
CC(C)OCCCn1c(SCC(=O)c2ccccc2)nc2c(sc3ccccc32)c1=O | -1.85 | –
Cc1ccc(S(=O)(=O)c2nc(-c3cccs3)oc2NCc2cccnc2)cc1 | -0.794 | –
COc1ccc(C2CC(c3ccc([N+](=O)[O-])cc3)=NN2C(C)=O)cc1 (stereo not drawn) | 36.4 | –
CC(Nc1ccc(-c2nc(-c3ccco3)no2)cc1[N+](=O)[O-])c1ccccc1 (stereo not drawn) | 30.4 | –
CC(C)(C)c1cc(C(=O)O)c(NC(=O)Nc2ccc3[nH]ncc3c2)s1 | -0.034 | –
COc1ccc(C(=O)COC(=O)CCCC(=O)Nc2cc(C(F)(F)F)ccc2Cl)cc1 | 12 | –
Cc1cc(C(=O)COC(=O)CCCN2C(=O)c3ccccc3C2=O)c(C)n1C | 10.3 | –
Cc1cccc(-n2c(=O)c3c(c4cc(C)ccc4n3C)n(CC(=O)Nc3ccccc3Cl)c2=O)c1 | 15.8 | –
CCCCC(=O)NC(c1ccc(OC)c(OC)c1)c1ccc2cccnc2c1O (stereo not drawn) | – | 5.01 µM (active)
CC(C)(C)OC(=O)N1CCC(c2c(C(=O)Nc3ccc4c(c3)OCO4)cnn2-c2ccccc2)CC1 | -3.01 | –
Cc1cc(Nc2ccc(Br)cc2)nc2ccccc12 | -28.1 | –
COc1ccc(S(=O)(=O)NCCSc2nnnn2-c2ccccc2)cc1 | -23.7 | –
C=CCC[C@@H](CCCCC)OC(=O)/C=C/[C@@H](O)[C@H](O)C[C@H](O)CC=C | -13.5 | –

SMILES | activity change, negative = inhibition [%] | Potency
CC1=CC(C)(C)Nc2ccc(OC(=O)CN3C(=O)C4CCCCC4C3=O)cc21 (stereo not drawn) | – | 31.6 µM (active)
COc1cccc2sc(N(CCCN(C)C)C(=O)C(c3ccccc3)c3ccccc3)nc12 | – | 22.4 µM (active)
COc1cccc(-c2nc(S(=O)(=O)c3ccc(C)cc3)c(NCc3ccccc3)o2)c1 | 10.1 | –
O=C(CNC(=O)c1cccnc1)N/N=C/c1cc(Br)c(O)c(Br)c1 | 5.36 | –
COc1ccc(-c2nc(Cn3c(=O)cc(C)c4c(C)nn(-c5ccccc5)c43)c(C)o2)c(OC)c1 | 7.3 | –
CCC(=O)Nc1c(C(=O)N2CCN(c3ccc(F)cc3)CC2)oc2ccccc12 | 2.94 | –
COc1ccc(Cc2nnc(N/N=C/c3ccccc3O)[nH]c2=O)cc1OC | – | 3.55 µM (active)
COc1c(C)cc(C(O)c2ncc(-c3cccc(C(F)(F)F)c3)[nH]2)cc1C (stereo not drawn) | -29.7 | –
COC(=O)[C@]12CCCCC=C1N(CCC1=CCCCC1)C(=O)[C@H](CC(=O)NCC1CCCCC1)C2 | -33.3 | –
CCn1c(-c2nonc2N)nc2c(C#CC(C)(C)O)ncc(OC[C@H]3CCCNC3)c21 | -12.9 | –
COC(=O)Nc1nc2ccc(C(=O)C3CC3)cc2[nH]1 | 0.457 | –
CO/N=C(/C(=O)N[C@@H]1C(=O)N2C(C(=O)O)=C(Cn3nnc(C)n3)CS[C@H]12)c1csc(N)n1 | 2.99 | –
CC(=O)Nc1cccc(-c2ccnc3c2CC(C)(C(=O)NCc2ccco2)O3)c1 (stereo not drawn) | 0.0835 | –
N#C/C=C/N1CCN(Cc2ccc3c(c2)OCO3)CC1 | 12.5 | –
CCOc1ccccc1CNC(=O)c1ccc(-n2c(C)cc3c2CCC(C)C3)cc1 (stereo not drawn) | 0 | –
Cc1nnc(SCc2cc(=O)c3cc(F)ccc3[nH]2)n1C | 10.9 | –
Cn1c(=O)c(C(=O)O)nn(-c2ccccc2)c1=O | 13.3 | –
CCOC(=O)C1CCN(c2csc3ccc(C)cc3c2=O)CC1 | 18.8 | –
COC(=O)c1ccc2c(c1)N(CC(=O)Nc1ccc(C)c(C)c1)C(=O)c1ccccc1S2 | 8.78 | –
CC(C)(C)c1cc(C(=O)NN)n(Cc2ccc(Cl)cc2Cl)n1 | – | 12.6 µM (active)
CC(=O)c1ccc(-c2cnc3c(NC=O)cc(-c4cccc(NS(C)(=O)=O)c4)cn23)cc1 | -15 | –
